For six molecules, MAPPIT interaction score results are on record in the supplement of paper PMC10105736.

Unmarked numbers belong to inactive results.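 The calls were made as follows: active = MAPPIT score above the 99th percentile of random reference set scores in the same batch; inactive = at or below it.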

What all share (assay): MAPPIT interaction score (arbitrary units); higher = stronger binary interaction signal, active = hit call of the paper
One experiment concerns the target BORCS6. As to conditions: MAPPIT configuration: N-C; pair source set: screen_3.
For a further experiment, the target named is Blos1. As to conditions: MAPPIT configuration: N-N; pair source set: Finley_Y2H.
Another experiment has as its target Tm1. The following applies: MAPPIT configuration: N-N; pair source set: screen_2.
A further experiment deals with mldr. The following applies: MAPPIT configuration: N-N; pair source set: Finley_Y2H.
Another experiment concerns the target Bet1. The following applies: pair source set: Lit-BM-16.
In another experiment the target is Bfc. As to conditions: MAPPIT configuration: N-C; pair source set: screen_4.
A further experiment addresses CG17376. As to conditions: MAPPIT configuration: N-N; pair source set: screen_1.
The next experiment concerns the target CG42565. The following applies: MAPPIT configuration: N-C; pair source set: screen_4.
The target in the next experiment is CG42688. The following applies: MAPPIT configuration: N-C; pair source set: screen_4.
A further experiment deals with aspr. As to conditions: MAPPIT configuration: N-N; pair source set: Curagen_low_conf.
The target of the next experiment is fok. As to conditions: MAPPIT configuration: N-C; pair source set: screen_3.
The next experiment addresses Blos2. The following applies: MAPPIT configuration: N-N; pair source set: Curagen_low_conf.
The target in the next experiment is Bin1. As to conditions: MAPPIT configuration: N-N; pair source set: Lit-BM-16.
The target in a further experiment is Dhx15. The following applies: MAPPIT configuration: N-N; pair source set: DPIM.
Another experiment concerns the target p53. The following applies: MAPPIT configuration: N-N; pair source set: Finley_Y2H.
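Also: HEK293T cells with Epo stimulation, STAT-responsive firefly luciferase reporter, fold induction versus unstimulated cells divided by the larger fold induction of two negative controls lacking either bait or prey.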

B1: Blos1 (protein)
chain: MLTSMVKEHHKEQAKRKQEQEVRRKEAIEASNELTQSLVDTLNVGVAQAYLNQKRLDAEAKQLHLGATNFAKQTHQWLQLIDQFSTALKDLGDVENWARSIEGDMHTINQTLELAYKASRATQTSSGAGTSLEASTSASASANPSAT
Turning to B1, in the experiment with BORCS6, the MAPPIT interaction score was 2.8.

B2: Blos2 (protein)
chain: MDKPTTSAAAAAAQDSNLLPDSPQHGPTLSSASSFEALTRHDPNLSRLATKMFNKTEEYITHELNAPLEDYKLLEEMNKATIAKYKDMRQIAENLNTSTSELSLKFQQLAPMMQQIDEISDTVDKLEAAAYKLDAYSIALENRVKCVLQRKSGGGQVAQ
Regarding B2, the MAPPIT interaction score in the experiment with Blos1 is 2.29; in the experiment with Tm1 it was 1.6; with mldr, 0.813.

B3: Gos28 (protein)
chain: MGGSSYDVLRKQARSLENEIDLKLVAFSKIGAGSGGGGSGGLGGVDTSPLLGEHVFDSLSEEIEQMLEKLSSLNESMSDLPASGAAAMHTLQRHREILQGYRQEFNKICANHTMRIEREELLRGSGLATSSGSPSISGLNRREMYLKESGHLNSASHLVNDQINIAIETRDHLHAQRQAFKRLQTRFNDISNRFPLISSLIQRINIKKRRDSLILGAVIGFCVILLLLYAFN
For B3, the MAPPIT interaction score with Bet1 (MAPPIT configuration: N-C) was -0.272; with Bet1 (MAPPIT configuration: N-N) it was -0.1.

B4: disco (protein)
chain: MEHIMNPFMSPAYLLGHGPHSHQHVHSHLPSHPQPNAASPASSPGGSSGSGSGSAAGSGTGSGSSLKPRRWGSPPINLAGQFINPATGKKRVQCSICFKTFCDKGALKIHFSAVHLREMHKCTVEGCNMVFSSRRSRNRHSANPNPKLHSPHIRRKISPHDGRTAQQFPVFSPGTAAAAAAVAGRLPVAFPGLLPPPPPHHGHHPYVMFGGQAGLHGLGLLSTGCQDPDSGSVDNEQDADPEDDNDFVYVDMQANSSSPAASSEDQEEHERDNEQDEEMHCSLSLASSSSIAADEERAADQPLDFSLHKRRKSEQDREQEQEQEQEREREAEKEQEQDVESDKEHEPEQEHELEREKRSPSDAFSMDQLLGKRKRHDSTASSSACSTAAASSASSSSASASANPPQTSIKMDLDPDSDSAYMTSRRQMLPLPVLDLEEHHHLRLLQTQMFAAAAAAAATSQAPPTAFLPAGSPVDLAKDSPPMWSLLSEMYRSMLLKTQHQQYNHHHQLQQQHQQEQHHHLTLSHHHQEQHHHLGHHHMGHHHHHHHQHHQQQPQQQSPAATNAPISV
On to B4, for which the MAPPIT interaction score with Bfc was 1.54; with CG17376 it was 0.354; with CG42565 it was 2.57; with CG42688 it was 2.18; with aspr, -0.256; with fok, 0.776.

B5: drk (protein)
chain: MEAIAKHDFSATADDELSFRKTQILKILNMEDDSNWYRAELDGKEGLIPSNYIEMKNHDWYYGRITRADAEKLLSNKHEGAFLIRISESSPGDFSLSVKCPDGVQHFKVLRDAQSKFFLWVVKFNSLNELVEYHRTASVSRSQDVKLRDMIPEEMLVQALYDFVPQESGELDFRRGDVITVTDRSDENWWNGEIGNRKGIFPATYVTPYHS
Turning to B5, the MAPPIT interaction score with Blos2 is 0.473.

B6: bcd (protein)
chain: MAQPPPDQNFYHHPLPHTHTHPHPHSHPHPHSHPHPHHQHPQLQLPPQFRNPFDLLFDERTGAINYNYIRPYLPNQMPKPDVFPSEELPDSLVMRRPRRTRTTFTSSQIAELEQHFLQGRYLTAPRLADLSAKLALGTAQVKIWFKNRRRRHKIQSDQHKDQSYEGMPLSPGMKQSDGDPPSLQTLSLGGGATPNALTPSPTPSTPTAHMTEHYSESFNAYYNYNGGHNHAQANRHMHMQYPSGGGPGPGSTNVNGGQFFQQQQVHNHQQQLHHQGNHVPHQMQQQQQQAQQQQYHHFDFQQKQASACRVLVKDEPEADYNFNSSYYMRSGMSGATASASAVARGAASPGSEVYEPLTPKNDESPSLCGIGIGGPCAIAVGETEAADDMDDGTSKKTTLQILEPLKGLDKSCDDGSSDDMSTGIRALAGTGNRGAAFAKFGKPSPPQGPQPPLGMGGVAMGESNQYQCTMDTIMQAYNPHRNAAGNSQFAYCFN
As to B6, the MAPPIT interaction score with Bin1 was 0.579; in the experiment with Dhx15 it was 1.72; in the experiment with p53, -0.0711.
